“And” between values parts separate entries of the source, which are not always exact repeats. Equal values may be shown once. Out of some 5,500 compounds screened, about 2,000 (36%) were called active. Roughly 18% stayed inconclusive and do not appear here. Cut-off read from the data, not from the text of the source: active = normalized growth mostly below about 0.91 (no sharp cut-off); inconclusive = no clear call, values can overlap the other calls; inactive = mostly above about 0.92. This is one part of the list.
Experiment: chemical genetic growth profiling, strain panel (AID 1159580);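 note: tested at 20 µM; growth read once vehicle control cultures reached saturation at 30 °C; 1 = growth at the plate median or of vehicle wells; lower values mean less growth of the strain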
Conditions: S. cerevisiae deletion strains, growth OD

Measured: normalized growth

CC(C(=O)O)c1ccc(-c2ccccc2)c(F)c1 (stereo unspecified)
inactive: locus YAL013W, strain DEP1, stronger effect = lower value 0.952 | locus YAL021C, strain ccr4, stronger effect = lower value 0.978 | locus YAL026C, strain drs2, stronger effect = lower value 0.949 | locus YAL030W, strain snc1, stronger effect = lower value 0.99 | locus YBL061C, strain skt5, stronger effect = lower value 1 | locus YBR009C, strain hhf1, stronger effect = lower value 0.984 | locus YBR021W, strain FUR4, stronger effect = lower value 0.936 | locus YBR023C, strain chs3, stronger effect = lower value 1.02 | locus YBR171W, strain sec66, stronger effect = lower value 0.968 | locus YBR229C, strain ROT2, stronger effect = lower value 0.993 | locus YBR231C, strain swc5, stronger effect = lower value 0.974 | locus YBR279W, strain paf1, stronger effect = lower value 1.01 | locus YCL011C, strain gbp2, stronger effect = lower value 1 | locus YCL016C, strain dcc1, stronger effect = lower value 1.02 | locus YCL029C, strain bik1, stronger effect = lower value 0.944 | locus YCL061C, strain MRC1, stronger effect = lower value 0.99 | locus YCL069W, strain vba3, stronger effect = lower value 0.99 | locus YCR088W, strain abp1, stronger effect = lower value 0.978 | locus YDL005C, strain med2, stronger effect = lower value 0.965 | locus YDL035C, strain GPR1, stronger effect = lower value 0.958 | locus YDL040C, strain nat1, stronger effect = lower value 0.995 | locus YDL074C, strain BRE1, stronger effect = lower value 0.959 | locus YDL101C, strain DUN1, stronger effect = lower value 1.01 | locus YDL192W, strain arf1, stronger effect = lower value 0.974 | locus YDR001C, strain nth1, stronger effect = lower value 0.977 | locus YDR069C, strain doa4, stronger effect = lower value 1.02 | locus YDR159W, strain sac3, stronger effect = lower value 0.913 | locus YDR162C, strain NBP2, stronger effect = lower value 0.936 | locus YDR195W, strain ref2 0.985 | locus YDR297W, strain sur2, stronger effect = lower value 0.992 | locus YDR318W, strain mcm21, stronger effect = lower value 0.979 | locus YDR334W, strain swr1, stronger effect = lower value 0.972 | locus YDR335W, strain msn5, stronger effect = lower value 1.01 | locus YDR388W, stronger effect = lower value 0.963 | locus YDR392W, strain spt3, stronger effect = lower value 0.748 | locus YDR502C, strain sam2, stronger effect = lower value 0.968 | locus YEL003W, strain gim4, stronger effect = lower value 0.967 | locus YEL037C, strain rad23, stronger effect = lower value 0.983 | locus YEL061C, strain CIN8 (second series), stronger effect = lower value 0.979 | locus YEL061C, strain CIN8, stronger effect = lower value 0.963 | locus YER015W, strain faa2, stronger effect = lower value 1 | locus YER016W, strain bim1, stronger effect = lower value 0.971 | locus YER110C, stronger effect = lower value 0.974 | locus YER111C, strain swi4, stronger effect = lower value 0.977 | locus YER155C, strain BEM2 (second series), stronger effect = lower value 0.979 | locus YER155C, strain BEM2, stronger effect = lower value 0.93 | locus YER167W, strain BCK2, stronger effect = lower value 0.974 | locus YFR010W, strain ubp6, stronger effect = lower value 0.997 | locus YGL086W, strain mad1, stronger effect = lower value 0.974 | locus YGL167C, strain pmr1, stronger effect = lower value 0.983 | locus YGL173C, strain kem1, stronger effect = lower value 0.968 | locus YGL227W, strain vid30, stronger effect = lower value 0.991 | locus YGL240W, strain doc1, stronger effect = lower value 0.953 | locus YGL248W, strain PDE1, stronger effect = lower value 1 | locus YGL253W, strain hxk2, stronger effect = lower value 0.98 | locus YGR135W, strain pre9, stronger effect = lower value 1.04 | locus YGR252W, strain gcn5, stronger effect = lower value 1.04 | locus YHR013C, strain ard1, stronger effect = lower value 1.05 | locus YHR027C, strain rpn1, stronger effect = lower value 0.994 | locus YHR079C, strain IRE1 (second series), stronger effect = lower value 0.959 | locus YHR094C, strain hxt1, stronger effect = lower value 0.951 | locus YHR129C, strain ARP1, stronger effect = lower value 0.99 | locus YHR142W, strain chs7, stronger effect = lower value 1.01 | locus YHR200W, strain rpn10, stronger effect = lower value 0.978 | locus YIL066C, strain RNR3, stronger effect = lower value 0.981 | locus YIL073C, strain SPO22, stronger effect = lower value 1.01 | locus YIR030C, strain dcg1, stronger effect = lower value 0.963 | locus YJL092W, strain hpr5, stronger effect = lower value 0.99 | locus YJL095W, strain BCK1 (second series), stronger effect = lower value 0.988 | locus YJL115W, strain asf1, stronger effect = lower value 0.982 | locus YJL129C, strain trk1, stronger effect = lower value 0.933 | locus YJL134W, strain LCB3, stronger effect = lower value 0.975 | locus YJL154C, strain vps35, stronger effect = lower value 0.984 | locus YJL164C, strain tpk1, stronger effect = lower value 0.992 | locus YJL166W, strain qcr8, stronger effect = lower value 1.01 | locus YJL168C, strain set2, stronger effect = lower value 0.959 | locus YJL187C, strain SWE1 (second series), stronger effect = lower value 0.989 | locus YJL187C, strain SWE1, stronger effect = lower value 0.985
active: locus YDL185W, strain tfp1, stronger effect = lower value 0.869 | locus YDR101C, strain arx1, stronger effect = lower value 0.917 | locus YDR137W, strain rgp1, stronger effect = lower value 0.821 | locus YGL078C, strain dbp3, stronger effect = lower value 0.913 | locus YHR079C, strain IRE1, stronger effect = lower value 0.774 | locus YIL125W, strain kgd1, stronger effect = lower value 0.868
1 (inactive) and 0.73 (active): locus YJL095W, strain BCK1, stronger effect = lower value
0.944 (inactive) and 0.704 (active): locus YHR030C, strain SLT2, stronger effect = lower value
